# Laboratory results: the supplement of paper PMC10338343
# ± gives the standard deviation.
# Test system: MILI (PIWIL2) piRISC loaded with piRNA #1 (26 nt)
# Assay: pre-steady-state target cleavage rate (min^-1); guide: piRNA #1 5'p-UGAGGUAGUAGGUUGUAUAGUAUCCA; MIWI and MILI are mouse PIWI proteins and EfPiwi is from a freshwater sponge; tags in brackets are library labels; higher = faster piRNA-guided slicing of the target
# Conditions: auxiliary factor: 500 nM mouse GTSF1
# Experimental: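 Cleave-'n-Seq: a library of target RNAs (target site embedded in constant flanks, ACAGCATTCCGCGTTAGTGATATCCG... 5' flank; DNA-blocked outside the site) at 0.1 nM was incubated with 1 nM active mouse MILI or MIWI piRISC (synthetic 5'-monophosphorylated piRNA guide) with or without 500 nM mouse GTSF1 at 33 °C for 1 min to 16 h. Uncleaved targets were sequenced and normalised to non-target controls, and the pooled three trials were fitted to a burst-and-steady-state model to give the pre-steady-state cleavage rate (min^-1; k3 is constrained to at most 1e-4). Sequence is the target site only; target names encode pairing extent (gX:gY) and contiguous / 1-mismatch / 2-mismatch / bulge geometry. Fits with R² ≤ 0 are excluded.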
row,Sequence,pre-steady-state target cleavage rate
1,GGAGUGGAUCACUAUACAACCUACUACCUCA,0.0867 ± 0.025
2,GGAGAGGAUACUAUACCAACCUACUACCUCA,0.0443 ± 0.0084
3,GGAGACCUAACGAUACAACCUACUACCUCA,0.257 ± 0.053
4,GGAGACCUAACUAUACAUCCUACUUCCUCA,0.14 ± 0.044
5,GGAGACCAUACUAUACAACCUACAACGUCA,0.0302 ± 0.012
6,GGAGACCUAACUAUACAACCUACUGCCUCA,0.102 ± 0.024
7,GGAGAGGAAUGUAUACAACCUACUACCUCA,0.0539 ± 0.0062
8,GGAGUGGAUACUAAUGAACCUACUACCUCA,0.0477 ± 0.0065
9,GGAGUGGAUACUAUACAUCCUACUACGUCA,0.0364 ± 0.0082
10,GGAGUGGAUAGUAUACAACCUACUAGCUCA,0.00679 ± 0.003
11,GGAGACCAUACUAUACAACCUACUAGCUCA,0.137 ± 0.025
12,GGAGAGGAUACUAUACAACCUACCUACCUCA,0.142 ± 0.013
13,GGAGACCAGUACUAUACAACCUACUACCUCA,0.177 ± 0.021
14,GGAGAGGAUACUAUACAACCUGACUACCUCA,0.00367 ± 0.0024
15,GGAGACCUUAUUAUACAACCUACUACCUCA,0.14 ± 0.011
16,GGAGACCUAUGAUAUCAACUCUACUACCUCA,< 0.0001
17,GGAGACCUAUGAUAUCAACCUACGUACCUCA,0.00296 ± 0.0024
18,GGAGACCUAUGAUAAAACCUACUACCUCA,0.00798 ± 0.0023
19,GGAGACCUAUCUAUACAGCCUACUACCUCA,0.0315 ± 0.006
20,GGAGACCAUUCUAUAGAACCUACUACCUCA,0.116 ± 0.015

row,Sequence,pre-steady-state target cleavage rate
1,GGAGACGAUACUAAACAACCUACUACCUGA,0.124 ± 0.02
2,GGAGACCUUACUAUACAAGCUACAACCUCA,0.239 ± 0.018
3,GGAGACCUAACUAUACAACCUACGUACCUCA,0.0356 ± 0.015
4,GGAGACCUAUGAUUACAACCUACUAACCUCA,0.0091 ± 0.0025
5,GGAGACCUUCCUAUACAACCUACUACCUCA,0.113 ± 0.027
6,GGAGACCUUACUAUACAAGCUACUACCACA,0.266 ± 0.023
7,GGAGAGGAUACUAUACAACCUACUGCCUCA,0.126 ± 0.014
8,GGAGAGCAUACUAAACAACCUACUACCUCA,0.158 ± 0.015
9,GGAGACCUAUCUAUAUAACCUACUACCUCA,0.0723 ± 0.0089
10,GGAGACCUAUCUAUACAACCUACUAGCUGA,0.00493 ± 0.0036
11,GGAGUGGAUACUAAACAACCUACUACCUCA,0.168 ± 0.0092
12,GGAGACCUAUGAUUACAACCUACUCCCUCA,0.00393 ± 0.0029
13,GGAGACCAGACUAUACAACCUACUACCUCA,0.193 ± 0.06
14,GGAGACGAUACUAUACAACCUACUACCAGA,0.125 ± 0.02
15,GGAGACCUAUCUUUACAAGCUACUACCUCA,0.122 ± 0.01
16,GGAGACCUAUGAUAUGUAACCUACUACCUCA,0.017 ± 0.0038
17,GGAGACCUUACAAUACAUCCUACUACCUCA,0.232 ± 0.021
18,GGAGACCUAUCUAUACAACCCACUACCUCA,0.0169 ± 0.0041
19,GGAGACCUAUGUAUACAACCGACUACCUCA,0.00448 ± 0.0021
20,GGAGACGAUUCUAUACAACCUACUUCCUCA,0.0941 ± 0.016
